Screening results as filed in PubChem BioAssay.
Shown are actives, neighbours in structure and some others; about 6.2% of the full set was active somewhere.
HCMV inh: qHTS Assay for inhibitors of the human cytomegalovirus (HCMV). hit rate 4.5% among 410,000. HFF cells, HCMV-luciferase reporter, 72 h; active compounds read low. activity change, negative = inhibition, % at 57.5 µM; in the data active = activity change below about -60%; inconclusive = no clear call, values can overlap the other calls; inactive = above about -39%
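Luciferase read-out from HCMV-luciferase-infected HFFs (MOI 1 PFU/cell) 72 h post infection at 37C; compounds added after 16 h cell attachment; activity normalized between buffer-only basal and Salinomycin (10uM) inhibitor controls.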
Lassa entry inh: qHTS for Inhibitors of binding or entry into cells for Lassa Virus; Lassa virus pseudotype entry inhibition, cell reporter; Potency, µM (top dose mostly 37.9 µM), without a hit: at the top dose activity change, negative = inhibition, hits mostly inhibitors; hit rate 1.2% among 300,000; AID 540256, 2011; calls by dose curve; tested in HEK293 cells; also: potency is read from the fitted curve at half-maximal effect; nearly all actives have a fitted effect of over 50% in size
Marburg entry inh: qHTS for inhibitors of binding or entry into cells for Marburg Virus | Marburg virus pseudotyped entry inhibition, cell reporter | Potency, µM (titrated, usually from 37.8 µM), without a hit: top-dose activity change, negative = inhibition, hits mostly inhibitors | hit rate 1.8% among 300,000 | AID 540276, 2011; calls by dose curve; tested in HEK293 cells; also: potency is read from the fitted curve at half-maximal effect
FMDV antiviral: High Throughput Screening for Foot and Mouth Disease Virus Antivirals. FMDV antiviral cell-based qHTS. AID 1159524, 2015. hit rate 1.2% among 410,000. Potency, µM (top dose mostly 57.9 µM), without a hit: at the highest dose activity change, negative = inhibition, most hits filed as inhibitors; calls by dose curve; tested in HEK293T cells; also: read-out not given here; potency is read from the fitted curve at half-maximal effect; nearly all actives have a fitted effect of over 45% in size
The depositor's hits bear a star; ? = inconclusive; . = no result given; + = active, no number; ! = a repeat was not active; [ ] = another dose, or the depositor's remark. % is scaled to controls: 0 for no effect and ±100 for the full control effect.

SMILES	HCMV inh	Lassa entry inh	Marburg entry inh	FMDV antiviral
CCOC(=O)c1cc(C#N)c(C)nc1N(CC)CC	10	5.6µM*	-19%[46.1 µM]	-11%
CC(=O)c1cccc(-c2cnc3c(NC=O)cc(-c4ccc(C(=O)N5CCOCC5)cc4)cn23)c1	-5	.	.	-11%
O=C(N/N=C/c1ccc(Cl)c([N+](=O)[O-])c1)c1cc(-c2ccc3c4c(cccc24)CC3)n[nH]1	-74*	6.3µM*	?	-26%
CCCCCn1c(=O)c(C(=O)Nc2ccccn2)c(O)c2ccccc21	-98*	.	.	-17%
CC(=O)Nc1ccc(C2=NNC(=Nc3cccc(S(=O)(=O)N(C)C)c3)SC2)cc1	.	.	.	-14%
COc1ccccc1NC(=O)CSc1nc2c(oc3ccccc32)c(=O)n1C	?	.	.	-26%
O=C(CCN1CCCCC1)Nc1ccc(Br)cc1C(=O)c1ccccc1	?	-9%[46.1 µM]	13µM*	-22%
CC(=O)Nc1ccc(NC(=O)c2ccc(COc3ccc(Cl)cc3Cl)o2)cc1	-23	1%[46.1 µM]	?	-21%
Cc1ccccc1NCC(=O)N=Nc1c(O)[nH]c2ccc([N+](=O)[O-])cc12	-83*	.	.	-25%
C/C(=N/NC(=O)CSc1nc2ccccc2n1C)c1ccncc1	-101*	17%[46.1 µM]	3%[46.1 µM]	-28%
CCCCNc1c(-c2ccc(OC)c(SC3CCCCC3)c2)nc2cnccn12	.	.	.	0%
Cc1cc(C)c2nc3sc(C(=O)N4CCOCC4)c(N)c3cc2c1	-94*	.	.	-46%
Cc1oc(-c2ccc(Cl)cc2)nc1CS(=O)CC(=O)NCCCN1CCN(Cc2ccccc2)CC1 (stereo unspecified)	-93*	.	.	-13%
CN(C)CCNc1ncnc2c1ncn2[C@H]1CN(Cc2cccnc2)C[C@@H](CO)O1	33	.	.	-25%
Cc1cccc(NC(=O)CSc2nc3sc(C)cc3c(=O)n2C)c1	-35	-27%	?	-15%
Cn1c(SCC(=O)NCc2ccccc2)nc2ccccc21	-100*	10%	21%	-13%
Cc1c(P(=S)(c2ccccc2)c2ccccc2)[n+]2ccccc2n1CCc1ccccc1	-98*	.	.	?
O=C(COC(=O)c1ccc(F)cc1F)NCc1ccc2c(c1)OCO2	-15	16%	11%	1%
Cc1ccc2[nH]cc(/C=C/c3cc[n+](C)cc3)c2c1	-100*	?	5µM*	-11%
Nc1c(-c2nc(-c3cccs3)no2)nnn1-c1ccc(Cl)cc1	26	25%[46.1 µM]	.	29%
Cc1cc(Cl)n2nc(C)c(-c3ccc(Cl)cc3)c2n1	-7	16µM*	?	?
CC(=O)Nc1nnc(SCc2cc(=O)c3cc(C)ccc3[nH]2)s1	9	10%[46.1 µM]	.	-22%
COc1ccc(CCC(=O)Nc2cc(Cl)ccc2N2CCN(C)CC2)cc1	-3	-27%	?	-12%
Cc1nn(-c2ccc(Cl)cc2)c(=O)c2ccccc12	117	?	6%	32%
FC(F)(F)c1ccc(CN2C[C@@H]3C(c4ccccc4)C4(c5cccnc5)CC3(C4)[C@H]2c2ccccc2)cc1 (stereo partly specified)	-26	.	.	?
SMILES	HCMV inh	Lassa entry inh	Marburg entry inh	FMDV antiviral
CCn1cc(C(=O)NCc2ccccc2)c(=O)c2cc(F)c(N3CCN(C(=O)c4ccco4)CC3)cc21	-82*	?	?	20µM*
CCC1=C(OC(=O)N(CC)CC)N2C(=O)OC(=NCc3ccccc3)[C@]2(C)[C@H]2C1=CC[C@H]1C(=O)N(CC(=O)OC)C(=O)[C@H]12	-62*	.	.	71%
O=C1/C(=C/c2ccncc2)N2CCC1CC2	4	?	?	10%
O=S(=O)(NCc1nnc2n1CCN(Cc1ccccc1Cl)CC2)c1ccccc1	.	.	.	-12%
Cc1ccc(NC(=O)C(Cc2c[nH]c3ccccc23)NC(=O)OC(C)(C)C)c(C)c1 (stereo unspecified)	8	?	?	10%
CC(C)C(c1nnnn1Cc1ccccc1)N1C(=O)C(=O)c2ccccc21 (stereo unspecified)	-30	.	.	.
CCCCCSc1cc(O)c(C(CNC)C(C)C)cc1OC (stereo unspecified)	-4	?	18µM*	-13%
O=C(COC(=O)C1(c2ccc(F)cc2)CCCC1)NCc1ccc2c(c1)OCO2	-60*	-2%	?	40µM*
COc1ccc2c(/C=C/c3cc[n+](C)cc3)c[nH]c2c1	-99*	-15%	-28%	?
COc1ccccc1OCC(=O)N/N=C/c1c(O)ccc2ccccc12	-109*	.	.	.
COc1ccc(COC(=O)NN=C2C[C@@H](O)[C@@H](O)[C@@H]3[C@H]4C(=O)N([C@@H](C)c5ccccc5)C(=O)[C@@H]4CC[C@H]23)cc1	.	?	-1%[14.2 µM]	.
O=S(=O)(c1ccc(N=C2NN=C(c3cc(F)ccc3F)CS2)cc1)N1CCOCC1	-99*	13µM*	5µM*	-29%
COC(=O)[C@@H]1CCCN1Cc1ccc2c(c1)CN(Cc1ccc3c(c1)CCCN3C)CCO2	.	.	.	-2%
O=C(c1ccc(Cl)cc1)N1CCCCC(Sc2nnc(-c3ccc4c(c3)OCO4)o2)C1=O (stereo unspecified)	-67*	?	?	10µM*
CCCSc1ncc(Cl)c(C(=O)N(Cc2ccccc2)c2ccc(OC)cc2)n1	-75*	-14%[46.1 µM]	?	?
COc1ccc(-n2c(CCNC(=O)c3ccccc3C(F)(F)F)nnc2SC)cc1	.	.	.	0%
NC(=O)C12NC(Cc3ccccc31)c1ccccc12 (stereo unspecified)	24	.	.	.
COc1ccc(S(=O)(=O)Nc2ccc(CC#N)cc2)cc1	-21	7%	-28%[46.1 µM]	39%
CC1CCCCC12NC(=O)N(CC(=O)OCc1ccc(Br)cc1)C2=O (stereo unspecified)	+	.	.	?
CC1CCCN(c2ncnc3c2cnn3-c2ccc(Cl)cc2)C1 (stereo unspecified)	-98*	.	.	25µM*
Nc1c(Cl)cc(-c2cn(CCC(=O)O)c(=O)cn2)cc1Cl	22	.	.	.
COc1ccc(C(=O)c2oc3ccccc3c2N)cc1	-67*	1%	-2%	88%
COc1cccc(OCc2cc(C(=O)N(Cc3nccn3C)C(C)C)no2)c1	-27	.	.	-19%
CN(C)C(CNC(=O)c1ccc(C(=O)c2ccccc2)cc1)c1ccccc1 (stereo unspecified)	7	-27%[46.1 µM]	?	14%
O=C(O)c1cccc(N2CCCCS2(=O)=O)c1	-100*	7%	-1%	-11%
N/N=C(/C(=O)N1CCN(c2ccccn2)CC1)c1ccccc1I	-1	.	.	.
CCCOc1ccc(Br)cc1/C=N/NC(=O)c1cc(OC)c(OC)c(OC)c1	46	-2%	?	-14%
OCCN1CCN(c2nc(-c3ccccc3)c3cc(Br)ccc3n2)CC1	-62*	?	?	-8%
